Results on 13 compounds are retold here after the supplement of paper PMC7184167.

Structures are written as SMILES. Where a name gives a salt, the structure may show the parent alone.

This experiment has as its system replication-induced senescent mouse newborn dermal fibroblasts (NBF). Put plainly: relative cell viability of senescent cells (fraction); higher = less killing of senescent cells. Particulars: 1 µM; 3 days. As to the method: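 Replication-induced senescent newborn mouse skin fibroblasts (NBFs) in 24-well plates were treated with a Selleck FDA-approved drug library at 1 µM for 3 days.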
Compound `CC(C)[C@H](O)C(=O)N[C@@H](C)C(=O)N[C@@H]1C(=O)N(C)CCc2ccccc21` returned a relative cell viability of 0.981.
In the case of `COc1cc2c(Oc3ccc4[nH]c(C)cc4c3F)ncnc2cc1OCCCN1CCCC1` [Cediranib (AZD2171)] it was 0.269; in that of `CCCOc1ccc(C(=O)OCCN(CC)CC)cc1N` [Proparacaine HCl], 0.992; in that of `CNC(=O)c1ccc2cc([C@@]3(O)CCn4cncc43)ccc2c1` [TAK-700 (Orteronel)], 0.282.
Under `CC1=C(/C=C/C(C)=C/C=C/C(C)=C/C(=O)O)C(C)(C)CCC1` [Tretinoin] stands 0.466; under `O=C(c1cc(Cc2n[nH]c(=O)c3ccccc23)ccc1F)N1CCN(C(=O)C2CC2)CC1`, 1.09; under `CC(=O)OCC[N+](C)(C)C` [Acetylcholine Chloride], 0.052.
`COC(=O)Nc1nc2cc([S+]([O-])c3ccccc3)ccc2[nH]1` (stereo not drawn) [Oxfendazole] yielded a relative cell viability of 1.04.
Compound `CCn1cc(C(=O)O)c(=O)c2cc(F)c(N3CCNCC3)nc21` [Enoxacin] came in with a relative cell viability of 1.05.
In the case of `CC(C)c1cc(-c2n[nH]c(=O)n2-c2ccc3c(ccn3C)c2)c(O)cc1O` [Ganetespib (STA-9090)] it was 0.0837; in that of `NCCCC(O)(P(=O)(O)O)P(=O)(O)O` [Alendronate sodium trihydrate], 0.251; in that of `COc1ccccc1OCC(O)COC(N)=O` (stereo not drawn) [Methocarbamol], 1.03.
`Cc1[nH]c2ccccc2c1CCNCc1ccc(/C=C/C(=O)NO)cc1` [Panobinostat (LBH589)] showed a relative cell viability of 1.08.
